Experimental data published in PubChem BioAssay (NCATS).
Results filed as inconclusive are left out. A call without a number means that no potency is given here. Values without a mark were called inactive. The source made the active and inactive calls. Unless noted, calls come from the whole dose curve; as a rule, active = well fitted curve in the direction sought with a large enough effect; inconclusive = small, poorly fitted or top-dose-only effect, or another doubt; inactive = no such curve, though single readings can be large; an effect the other way counts as inactive or inconclusive.

Columns and labels:
[1] = Primary qHTS for inhibitors of La Crosse Virus (LACV) - induced cell death in SH-SY5Y cells (AID 1508616);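 note: top concentration of the series differs between compounds; higher means more rescue of cells from virus-induced death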
How it was run: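 Cytopathicity rescue screen: compounds pinned onto SH-SY5Y cells, which are then infected with LACV (MOI 0.01) and held 6 days at 37C. Percent activity is scaled between infected DMSO control and uninfected DMSO control.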

[2] = molecular target: Calcium and integrin-binding protein 1 (Homo sapiens) (UniProt Q99828); assay: Primary qHTS for Identification of Calcium Integrin Binding Protein 1 (CIB1) Competitor (AID 1508620);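 note: GST tagged CIB1 binding a fluorescein labelled alphaIIb integrin peptide tracer; top concentration of the series differs between compounds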
Chain of Calcium and integrin-binding protein 1 (Homo sapiens) (Q99828 whole entry, looked up): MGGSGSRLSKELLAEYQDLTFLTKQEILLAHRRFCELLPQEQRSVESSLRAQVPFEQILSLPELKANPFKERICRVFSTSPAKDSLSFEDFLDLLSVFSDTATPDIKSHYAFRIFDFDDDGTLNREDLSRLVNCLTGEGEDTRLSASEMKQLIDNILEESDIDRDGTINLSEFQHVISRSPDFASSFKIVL
How it was run: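 Fluorescence polarization competition: GST-tagged CIB1 (1 uM final) preincubated with compound 15 min at room temperature, then FITC-labelled alphaIIb peptide (100 nM final) added. After 15 min at room temperature, polarization read at Ex 480/Em 540.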

[3] = A High-Content qHTS Against Drug Library for the Identification of Small Molecules that Inhibit DYT1 Early Onset Primary Dystonia-Associated Cell Pathology (AID 1645839; calls by dose curve; note: potency is the fitted concentration of half-maximal effect)
How it was run: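 Cells were seeded and left for 24 h, then dosed with compound alongside tetracycline induction of mutant EGFP-TorsinA. They were incubated for 48 h, fixed in 4% paraformaldehyde, permeabilized and imaged for mislocalization (%pathology) and cell count.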

[4] = Primary qHTS for inhibitors of nuclear receptor binding SET domain protein 2 (NSD2) in an isogenic RCH-ACV NSD2 p.E1099K mutant (9B) (AID 1645876); note: nearly all actives have a fitted effect of over 70% in size; note: potency is the fitted concentration of half-maximal effect
[5] = molecular target: Cytochrome P450 2C9 (Homo sapiens) (UniProt P11712); assay: Cytochrome P450 family 2 subfamily C member 9 (CYP2C9) small molecule antagonists: luciferase biochemical (cell-free) qHTS assay (AID 1645842; active = well fitted curve in the direction sought with a large enough effect in the repeat runs; an effect the other way counts as inactive or inconclusive; note: nearly all actives have a fitted effect of over 55% in size; note: potency is the fitted concentration of half-maximal effect)
Chain of Cytochrome P450 2C9 (Homo sapiens) (P11712 whole entry, looked up): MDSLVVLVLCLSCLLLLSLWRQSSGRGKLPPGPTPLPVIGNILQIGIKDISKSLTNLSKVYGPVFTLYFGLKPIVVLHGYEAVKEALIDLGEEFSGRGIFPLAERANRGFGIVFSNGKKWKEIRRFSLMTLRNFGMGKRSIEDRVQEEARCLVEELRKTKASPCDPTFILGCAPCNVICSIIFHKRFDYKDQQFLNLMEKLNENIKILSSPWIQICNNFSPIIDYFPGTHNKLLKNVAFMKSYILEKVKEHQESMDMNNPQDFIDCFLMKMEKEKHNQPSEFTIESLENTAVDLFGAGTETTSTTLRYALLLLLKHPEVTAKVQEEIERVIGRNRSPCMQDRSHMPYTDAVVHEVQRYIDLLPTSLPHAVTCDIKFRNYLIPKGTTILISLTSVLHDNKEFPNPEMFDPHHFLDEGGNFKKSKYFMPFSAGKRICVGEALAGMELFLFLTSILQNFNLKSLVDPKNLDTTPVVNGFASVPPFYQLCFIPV
How it was run: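 P450-Glo CYP2C9 system: proluciferin substrate with enzyme in mix containing 0.4% BSA, 10 min at room temperature, then NADPH regeneration solution added and incubated 1 h at 37C. Detection reagent stopped reaction; luminescence read after 20 min as RLU.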

[6] = Primary qHTS for inhibitors of nuclear receptor binding SET domain protein 2 (NSD2) in an RCH-ACV wild type WT cells (2C) (AID 1645877); note: nearly all actives have a fitted effect of over 70% in size; note: potency is the fitted concentration of half-maximal effect
[7] = molecular target: Cytochrome P450 2D6 (Homo sapiens) (UniProt P10635); assay: Cytochrome P450 family 2 subfamily D member 6 (CYP2D6) small molecule antagonists: luciferase biochemical (cell-free) qHTS assay (AID 1645840; active = well fitted curve in the direction sought with a large enough effect in the repeat runs; an effect the other way counts as inactive or inconclusive; note: series mostly up to about 57 µM; nearly all actives have a fitted effect of over 55% in size)
Chain of Cytochrome P450 2D6 (Homo sapiens) (P10635 whole entry, looked up): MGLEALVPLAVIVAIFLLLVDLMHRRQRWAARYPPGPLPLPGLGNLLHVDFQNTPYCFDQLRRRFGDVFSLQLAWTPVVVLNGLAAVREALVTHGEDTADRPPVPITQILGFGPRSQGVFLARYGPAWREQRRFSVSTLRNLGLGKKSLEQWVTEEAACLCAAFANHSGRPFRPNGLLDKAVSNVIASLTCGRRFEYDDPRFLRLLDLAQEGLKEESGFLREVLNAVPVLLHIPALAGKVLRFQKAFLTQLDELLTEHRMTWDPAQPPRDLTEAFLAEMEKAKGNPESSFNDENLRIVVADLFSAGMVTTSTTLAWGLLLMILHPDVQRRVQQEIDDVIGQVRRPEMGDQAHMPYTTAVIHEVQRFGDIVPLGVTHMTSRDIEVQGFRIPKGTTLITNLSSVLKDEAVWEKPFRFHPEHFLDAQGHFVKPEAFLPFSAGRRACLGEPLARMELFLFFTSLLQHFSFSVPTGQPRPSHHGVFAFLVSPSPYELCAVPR
How it was run: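 P450-Glo CYP2D6 system: proluciferin substrate converted by enzyme to luciferin, read by luminescence proportional to activity. Enzyme-substrate mix with compound 10 min at room temperature, then NADPH regeneration 1 h before detection reagent.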

[8] = Primary qHTS for small molecule stabilizers of the endoplasmic reticulum resident proteome: Secreted ER Calcium Modulated Protein (SERCaMP) assay (AID 1508630)
How it was run: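 The SH-SY5Y reporter protocol was run at 3 concentrations up to 38.3 uM (primary) or 11 concentrations (follow-up): 16 h compound, 100 nM thapsigargin for 4 h, then extracellular luciferase luminescence.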

Row | Compound | outcome [1] | Potency [2] | Potency [3] | Potency [4] | Potency [5] | Potency [6] | Potency [7] | Potency [8]
1 | Cc1ccc(-c2ccccc2C#N)cc1 | inactive | inactive | inactive | inactive |  |  |  | 
2 | Cc1nc(C2CCCCC2)c(-c2ccc(S(N)(=O)=O)c(F)c2)o1 | inactive | inactive | inactive | 11.9 µM (active) | 2.19 µM (active) | 13.3 µM (active) |  | 
3 | Cc1ccc(O)cc1 | inactive | inactive | inactive | inactive |  | inactive |  | 
4 | O=C(CCCl)NCc1ccccc1 | inactive | inactive | inactive | inactive |  | inactive | inactive | 
5 | CN1CC(=O)N2[C@H](c3ccc4c(c3)OCO4)c3[nH]c4ccccc4c3C[C@@H]2C1=O | inactive | inactive | inactive | inactive |  | inactive |  | 
6 | Cc1cc(O)c(C)c(C)c1O | inactive | inactive | inactive | inactive | inactive | inactive |  | 
7 | Nc1ccc(C(=O)OCC(O)CO)cc1 (stereo not drawn) | inactive | inactive | inactive | inactive |  | inactive |  | 
8 | Cc1ccccc1C(=O)N1CC/C(=N\OS(=O)(=O)O)c2ccc(Cl)cc21 | inactive | inactive | inactive | inactive | 8.71 µM (active) | inactive |  | 
9 | c1ccc2c(c1)CCc1ccccc1N2 | inactive | inactive | inactive | inactive |  | inactive |  | 
10 | N#CSCC(=O)O | inactive | inactive |  |  | inactive |  | inactive | 
11 | O=C(CCCCC(=O)Nc1c(I)cc(I)c(C(=O)O)c1I)Nc1c(I)cc(I)c(C(=O)O)c1I | inactive | inactive | inactive | inactive | inactive | inactive |  | 
12 | CCOCCn1c(C2CCN(CCc3ccc(C(C)(C)C(=O)O)cc3)CC2)nc2ccccc21 | inactive | inactive | inactive |  | inactive |  |  | 
13 | O=C(O)c1ccccc1S | inactive | inactive | inactive | inactive | inactive | inactive |  | 
14 | Cc1coc2ccccc2c1=O | inactive | inactive |  | inactive | inactive | inactive | inactive | 
15 | Cc1c(C)c2c(c(C)c1OC(=O)CCC(=O)OCCO)CC[C@@](C)(CCC[C@H](C)CCC[C@H](C)CCCC(C)C)O2 | inactive |  | 5.62 µM (active) | 21.1 µM (active) |  |  |  | inactive
